Where a name gives a salt, the structure may show the parent alone. About 180 (8.6%) of roughly 2,100 compounds showed an effect of 50% or more. Only a selection was taken, and strong results are over-represented in it overall.
Each compound was assayed on MOLM1 and UCSD/AML1 (averaged) (assay: cell viability relative to DMSO control (POC); higher = less growth inhibition). Settings: 1 µM; 72 h.
Method: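 Primary viability screen in the 3q26 EVI1-high AML cell lines MOLM1 and UCSD/AML1 (1.5e3 cells/well, 384-well), compounds at 1 uM for 72 h. ATP CellTiter-Glo read-out given as percent of viable cells over DMSO control (POC), averaged over duplicates. DMSO was the negative control and 5 uM etoposide the positive control. This mapping covers the MicroSource Spectrum and Selleck anticancer libraries (drug names).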
`O=c1cc(-c2ccccc2)oc2cc(O)c(O)cc12` showed a cell viability of 96.6%.
`COc1cc(Nc2ncc3c(n2)-c2ccc(Cl)cc2C(c2c(F)cccc2OC)=NC3)ccc1C(=O)O` [MLN8237 (Alisertib)] showed a cell viability of 49.6%.
Compound `C=C1[C@H]2CC[C@@]3(C)[C@H](c4ccoc4)OC(=O)C[C@]13O[C@H]1C[C@H](O)C(C)(C)[C@H](CC(=O)OC)[C@]12C` [3-DEOXY-3beta-HYDROXYANGOLENSIC ACID METHYL ESTER] has a cell viability of 97.7%.
With `C[C@@H]1CC[C@@]2(OC1)O[C@H]1C[C@H]3[C@@H]4CC=C5C[C@@H](O)CC[C@]5(C)[C@H]4CC[C@]3(C)[C@H]1[C@@H]2C` the cell viability was 93.7%.
For `O=c1cc(-c2ccc(O)cc2)oc2cc(O[C@@H]3O[C@H](CO)[C@@H](O)[C@H](O)[C@H]3O)cc(O)c12`, the cell viability was 104%.
With `O=C(O)c1cc2ccccc2[nH]1` the cell viability was 118%.
With `O=C(O)CCCc1ccccc1` the cell viability was 90.8%.
For `O=C(O)CCC(=O)c1ccc(-c2ccccc2)cc1`, the cell viability was 93.4%.
Work on `O=C(O)CCc1nc(-c2ccccc2)c(-c2ccccc2)o1` yielded a cell viability of 45.5%.
For `C[C@]1(O)C[C@@H](c2nc(-c3ccc4ccc(-c5ccccc5)nc4c3)c3c(N)nccn32)C1` [OSI-906 (Linsitinib)], the cell viability was 100%.
For `O=C(Nc1cccc(Cl)c1)Nc1ncc(CCNc2ncnc3ccsc23)s1` [SNS-314 Mesylate], the cell viability was 60%.
For `CC1(C)[C@@H](O[C@H]2O[C@H](C(=O)O)[C@@H](O)[C@H](O)[C@H]2O[C@@H]2O[C@H](C(=O)O)[C@@H](O)[C@H](O)[C@H]2O)CC[C@]2(C)[C@H]3C(=O)C=C4[C@@H]5C[C@@](C)(C(=O)O)CC[C@]5(C)CC[C@@]4(C)[C@]3(C)CC[C@@H]12`, the cell viability was 96.4%.
Work on `COc1cc(/C=C/C(=O)O)cc(OC)c1OC` yielded a cell viability of 118%.
`COc1cc([C@@H]2c3cc4c(cc3[C@@H](O[C@@H]3O[C@@H]5CO[C@@H](c6cccs6)O[C@H]5[C@H](O)[C@H]3O)[C@H]3COC(=O)[C@H]23)OCO4)cc(OC)c1O` [Teniposide (Vumon)] showed a cell viability of 12.4%.
`COc1cc([C@@H]2c3cc4c(cc3[C@@H](O[C@@H]3O[C@@H]5CO[C@@H](C)O[C@H]5[C@H](O)[C@H]3O)[C@H]3COC(=O)[C@H]23)OCO4)cc(OC)c1O` was tested, and the cell viability was 59.4%.
In the case of `COc1cc([C@@H]2c3cc4c(cc3[C@@H](O[C@@H]3O[C@@H]5CO[C@@H](c6cccs6)O[C@H]5[C@H](O)[C@H]3O)[C@H]3COC(=O)[C@H]23)OCO4)cc(OC)c1O`, the cell viability is reported as 27.5%.
Compound `C[C@@H]1CC[C@@]2(OC1)O[C@H]1C[C@H]3[C@@H]4CC[C@H]5C[C@@H](O)CC[C@]5(C)[C@H]4CC[C@]3(C)[C@H]1[C@@H]2C` has a cell viability of 97.1%.
Compound `CCC[C@H](NC(=O)/C(C#N)=C/c1cccc(Br)n1)c1ccccc1` has a cell viability of 57.8%.
`COc1ccc(C=CC(=O)O)cc1OC` gave a cell viability of 106%.
In the case of `CC(=O)c1c(O)cc(O)cc1O`, the cell viability is reported as 106%.
In the case of `O=C(NC1CCCCC1)NC1CCCCC1`, the cell viability is reported as 120%.
`O=C(O)C(=O)O.[NH-]C1CCCCC1[NH-].[Pt+2]` (centres undefined) [Oxaliplatin (Eloxatin)] showed a cell viability of 41.3%.
For `CC(C)=CCOc1cc2oc(=O)ccc2cc1O`, the cell viability was 98%.
For `O=c1cc(-c2cc(O)c(O)c(O)c2)oc2cc(O)cc(O)c12`, the cell viability was 106%.
`COC(=O)C[C@H]1C2(C)CC34OC5(C)O[C@@]6([C@H](OC(C)=O)C(OC(C)=O)[C@]7(C)C(/C(=C(/O)C(C)C)C(=O)O[C@H]7c7ccoc7)[C@@]6(O5)[C@H](OC(C)=O)[C@@]3(O)C2OC(=O)C(C)C)[C@]14C` (some centres undefined) gave a cell viability of 102%.
Work on `CCCCCCCCCCCCCCCC(=O)OC[C@@H](NC(=O)C(Cl)Cl)[C@H](O)c1ccc([N+](=O)[O-])cc1` yielded a cell viability of 96.2%.
Compound `O=C(O)CCC(=O)OC[C@@H](NC(=O)C(Cl)Cl)[C@H](O)c1ccc([N+](=O)[O-])cc1` has a cell viability of 40.2%.
Work on `O=C(N[C@H](CO)[C@H](O)c1ccc([N+](=O)[O-])cc1)C(Cl)Cl` yielded a cell viability of 101%.
`C[C@@H]1CC[C@@]23CCC4(C)[C@@](C=CC5[C@@]6(C)CCC(=O)C(C)(C)C6CC[C@]54C)(OC2=O)C3[C@H]1C` (some centres undefined) was tested, and the cell viability was 95.6%.
`Oc1cc(O)c2c(c1)O[C@H](c1cc(O)c(O)c(O)c1)[C@H](O)C2` was tested, and the cell viability was 97.9%.
Compound `COc1ccc2c(c1)OC[C@@H](Cc1ccc(OC)c(OC)c1)[C@@H]2O` has a cell viability of 82.3%.
For `CCCCCC/C=C\CCCCCCCc1cccc(O)c1C(=O)O`, the cell viability was 81.2%.
Work on `CC(=O)O[C@H]1CC[C@@]2(C)[C@H](CC[C@@H]3[C@@H]2CC[C@]2(C)[C@@H]4[C@H](C[C@@H]32)O[C@]2(CC[C@@H](C)CO2)[C@H]4C)C1` yielded a cell viability of 94.2%.
`C=CCNC1=C2C[C@@H](C)C[C@H](OC)[C@H](O)[C@@H](C)/C=C(\C)[C@H](OC(N)=O)[C@@H](OC)/C=C\C=C(/C)C(=O)NC(=CC1=O)C2=O` [17-AAG (Tanespimycin)] showed a cell viability of 29.1%.
With `COC1=C2C[C@@H](C)C[C@H](OC)[C@H](O)[C@@H](C)/C=C(\C)[C@H](OC(N)=O)[C@@H](OC)/C=C\C=C(/C)C(=O)NC(=CC1=O)C2=O` [Geldanamycin] the cell viability was 0.865%.
With `CO[C@H]1/C=C\C=C(/C)C(=O)NC2=CC(=O)C(NCCN(C)C)=C(C[C@@H](C)C[C@H](OC)[C@H](O)[C@@H](C)/C=C(\C)[C@@H]1OC(N)=O)C2=O` [17-DMAG HCl (Alvespimycin)] the cell viability was 2.31%.
`C=C1[C@@H]([C@@]2(C)C=CC(=O)C(C)(C)[C@@H]2CC(=O)OC)CC[C@@]2(C)[C@H](c3ccoc3)OC(=O)[C@H]3O[C@]132` gave a cell viability of 102%.
Compound `COC1=CC(=O)C=C(OC)C1=O` has a cell viability of 91.5%.
In the case of `COc1cc(OC)c(C(C)=O)c(O)c1C`, the cell viability is reported as 111%.
`CN[C@@H](C)C(=O)N[C@H]1CN(C(=O)CC(C)C)CC[C@H]2CC[C@@H](C(=O)NC(c3ccccc3)c3ccccc3)N2C1=O` showed a cell viability of 68.5%.
Compound `CON` has a cell viability of 109%.
For `CC(=O)OC/C=C(\C)CC/C=C(\C)CC/C=C(\C)CC/C=C(\C)CC/C=C(\C)CC/C=C(\C)CC/C=C(\C)CC/C=C(\C)CCC=C(C)C`, the cell viability was 106%.
With `O=C1C=C2CC3(O)COc4c(ccc(O)c4O)C3=C2C=C1O` (centres undefined) the cell viability was 97.6%.
`Cc1c2oc3c(C)ccc(C(=O)N[C@@H]4C(=O)N[C@H](C(C)C)C(=O)N5CCC[C@H]5C(=O)N(C)CC(=O)N(C)[C@@H](C(C)C)C(=O)O[C@@H]4C)c3nc-2c(C(=O)N[C@@H]2C(=O)N[C@H](C(C)C)C(=O)N3CCC[C@H]3C(=O)N(C)CC(=O)N(C)[C@@H](C(C)C)C(=O)O[C@@H]2C)c(N)c1=O` was tested, and the cell viability was 1.96%.

From the supplement of paper PMC11150407
